Compound activity as filed in PubChem BioAssay.
Compounds with a hit are over-represented: about 3.6% of the library has one in this group of screens.
TWEAK-Fn14 inh: TWEAK-Fn14 signaling inhibition | TWEAK-stimulated Fn14 reporter cells, luciferase luminescence, 8 h | inhibition, % at 10 µM | actives 2% (n = 360,000) | AID 1159606; in the data active = inhibition above about 50%
EBV LMP1 NFkB: reduces LMP1-driven NF-kappaB luciferase signal; LMP1-induced NF-kappaB luciferase reporter cells, luminescence; inhibition, % at 12.5 µM; actives 0.69% (n = 350,000); in the data active = inhibition above about 41%
HSF1 inhib: HSF1 inhibition | NIH3T3-HGL HSE-luciferase, MG132-induced, luminescence 8 h; active compounds read low | activity change, negative = inhibition, % at 7.5 µM (by protocol) | actives 0.77% (n = 300,000) | AID 2098;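 active = more than half of replicate wells show activity change below -50%, luminescence cut by over half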;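 also: luciferase reports HSF-1 transcriptional activity via heat shock element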
HSF-1 act: increases HSF-1 driven luciferase reporter signal; NIH3T3-HGL HSF-1 luciferase reporter, MG132, 8 h; 100% = twice DMSO control signal; activation, % at 9 µM; actives 1.7% (n = 300,000); AID 504408;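 active = mean replicate activation of at least 50% with a set share of replicates each reaching 50%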
LGR2 inh: blocks bursicon-induced cAMP signaling via Drosophila LGR2; HEK293 LGR2, CRE-luciferase, bursicon-stimulated, 4 h; inhibition, % at 9.99 µM; actives 0.35% (n = 380,000);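 active = drop in luminescence signal, shown as inhibition above about 50% in the replicate tests, limit read from the data, passing the limit was not always enough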;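 also: agonist challenge used bursicon conditioned medium at about half maximal strength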
TROY NFkB inh: blocks TROY-dependent signaling in reporter cells; Q293 LMP1-TROYcd NF-kB luciferase reporter, 4 h; inhibition, % at 10 µM; actives 0.98% (n = 360,000);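 active = compounds whose plate-normalised and pattern-corrected inhibition of the luciferase reporter signal at the single screening dose is 50% or more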
Numbers stand for hits; n = inactive; u = inconclusive; x = no result shown.

SMILES	TWEAK-Fn14 inh	EBV LMP1 NFkB	HSF1 inhib	HSF-1 act	LGR2 inh	TROY NFkB inh
O=C(O)c1ccc(N/C(=N\S(=O)(=O)c2ccc(Cl)cc2)c2ccccc2)cc1	n	n	n	n	n	n
Cc1cc(O)c2c(c1O)C(=O)[C@]13C(=C2O)C(=O)[C@@H]2[C@@H](O)[C@H]1[C@@H]1[C@H](O)[C@H]3C(=O)C3=C(O)c4c(O)cc(C)c(O)c4C(=O)[C@]312	65	n	x	x	x	n
N#CC1=C(N)NC(SCc2ccc(Cl)cc2)=C(C#N)C12CCCCC2	n	n	n	n	n	n
CCC1Sc2ccc(S(=O)(=O)Nc3ccc(OC)c(OC)c3)cc2NC1=O (configuration not stated)	n	n	n	n	n	n
COc1cccc(N(C(=O)c2snc(C(N)=O)c2N)C(C(=O)NCC2CCCO2)c2cccs2)c1 (configuration not stated)	n	n	n	n	n	n
O=C([C@H]1[C@H](CO)[C@H]2Cn3c(cccc3=O)[C@@H]1N2CC1CCCC1)N1CCCCC1	x	x	x	x	n	x
Cc1ccc(S(=O)(=O)c2cc3ccccc3oc2=Nc2ccc3c(c2)OCCO3)cc1	81.1	n	n	n	n	n
Cc1noc(C)c1NC(=O)N(C)C[C@@H]1Oc2ccc(NC(=O)C3CC3)cc2C(=O)N([C@@H](C)CO)C[C@@H]1C	x	x	x	x	n	x
CCOc1ccc(C2=Nc3ccccc3C(c3ccc(N4CCOCC4)cc3)=NN2)cc1	n	n	n	n	x	n
Cc1cc(NC(=O)c2ccc(Cl)cc2)cc(C)c1OCC(=O)N1CCOCC1	n	n	n	54	n	n
Cc1nc(CCNC(=O)C2CCC(=O)N(CCc3cccc(F)c3)C2)sc1C (configuration not stated)	n	n	n	n	n	n
COc1ccc(CN2CCN(c3ncnc4scc(-c5ccc(F)cc5)c34)CC2)cc1	n	n	n	n	n	n
Cc1cccc(C(c2c(C)nn(-c3ccccc3)c2N)c2c(C)nn(-c3ccccc3)c2N)c1	n	n	n	82.8	n	n
CCOc1cc(N2CCOCC2)c(OCC)cc1NC(=O)Cc1cccc2ccccc12	n	n	n	121.2	x	n
Cc1cc(C)cc(N2C(=O)CN(Cc3ccccc3)C2=S)c1	n	n	-78	n	n	n
O=C(Nc1cccc2cccnc12)c1ccccc1Cl	n	x	n	91	n	n
CC[n+]1c(/C=C2\Sc3ccccc3N2C)ccc2cccc(C)c21	85.0	n	u	n	81.3	64.1
COC(=O)c1nc(Cl)c(Cl)c(N)c1Cl	n	n	-72	n	n	n
COc1ccc(-c2csc(Nc3cccc(C)n3)n2)cc1	n	n	n	n	n	n
C[C@@H]1CN([C@@H](C)CO)C(=O)c2cc(NC(=O)C3CC3)ccc2O[C@H]1CN(C)S(=O)(=O)c1cn(C)cn1	x	x	x	x	n	x
CSCC[C@H](NC(=O)[C@@H]1Cc2ccccc2CN1)C(=O)Nc1ccc2c(c1)OCCO2	n	n	-52	n	n	n
C[C@H](CO)N1C[C@H](C)[C@H](CN(C)S(=O)(=O)c2ccccc2)OCCCC[C@H](C)Oc2ccc(NC(=O)CCCN(C)C)cc2C1=O	x	x	x	x	n	x
CCCCCCC(=O)c1c(C)[nH]c(C(=O)OCC)c1C	n	n	n	53	x	n
CCOC(=O)c1c(C)oc2c1c1c(c3ccccc32)OCN(Cc2cccnc2)C1	n	n	x	x	x	n
Cc1ccc(/C=C/C(=O)c2ccc(C)cc2)cc1	n	n	n	n	x	n
SMILES	TWEAK-Fn14 inh	EBV LMP1 NFkB	HSF1 inhib	HSF-1 act	LGR2 inh	TROY NFkB inh
CCOc1ccc(-c2c(C(=O)N/N=C/c3c[nH]c4ccccc34)nnn2-c2nonc2N)cc1	58	n	n	n	n	n
COc1ccc(Nc2nccc(-c3cccc(N)c3)n2)cc1	76	n	n	n	n	n
COCCN(CCOC)c1nc(-c2ccc(C)cc2)nc2ccccc12	n	n	n	193	n	n
Cc1cccnc1CCNC(=O)c1ccc(OC2CCN(Cc3ccccn3)CC2)cc1	55	n	n	n	n	n
COc1ccc(C(=O)/C=C/c2ccc(N3CCCCC3)c([N+](=O)[O-])c2)cc1	n	n	n	n	n	n
C(=C\c1ccccc1)/CSc1nc2ncccc2[nH]1	n	n	n	72	n	n
CCOC(=O)c1ccc(N2C(=O)CC(N3CCC(Nc4ccc(F)cc4)CC3)C2=O)cc1 (configuration not stated)	n	n	n	57.9	x	n
CO[C@@H]1CN(C)C(=O)c2cc(NC(=O)C3CCCC3)ccc2OC[C@@H](C)N(C)C[C@@H]1C	x	x	x	x	n	x
O=C(COC(=O)CCN1C(=O)/C(=C\C=C\c2ccccc2)SC1=S)Nc1ccc(Br)cc1	n	n	n	n	n	n
COc1ccc(/C(N)=N/OC(=O)/C=C/c2ccccc2)cc1	n	n	n	54	n	n
COc1ccc(C(=O)N/C(N)=N/c2nc3ccccc3o2)cc1	n	n	n	n	x	n
CCN(CC)c1ccc(NC(=O)COC(=O)/C=C/c2nc3ccccc3s2)cc1	n	n	n	n	n	n
CCN(CC)S(=O)(=O)c1cccc(NC(=O)CCNC(=O)c2ccc([N+](=O)[O-])cc2)c1	n	n	n	n	n	n
O=C(c1ccc2c(=O)n(Cc3ccc(Cl)cc3)c(=S)[nH]c2c1)N1CCCC1	n	n	n	n	n	n
CO[C@H]1CN(C)C(=O)c2cc(NC(=O)Nc3ccccc3F)ccc2OC[C@H](C)N(C)C[C@@H]1C	x	x	x	x	n	x
CC(C)(C)c1nn(-c2ccccc2)c2[nH]c(=O)c(CNc3ccc4c(c3)OCCO4)cc12	96.2	n	-64.9	n	n	82.3
CCCC[C@@H]1CNC(=O)C(=O)N1CCc1cccc2ccccc12	x	x	-68.7	n	x	x
Nc1ccc(Sc2cnn(-c3ccccc3)c(=O)c2Cl)cc1	n	n	n	57	n	n
C[C@H]1CN([C@@H](C)CO)C(=O)c2cccc(NS(=O)(=O)c3ccc(F)cc3)c2O[C@@H]1CN(C)Cc1ccc(C(F)(F)F)cc1	x	x	x	x	n	x
COc1ccc(CCN(C(=O)c2ccc(F)cc2)C2=CC3CCC(C2)N3C)cc1OC (configuration not stated)	68	n	n	n	x	n
COC(=O)c1c(NC(=O)c2ccc(C)o2)sc2c1CCCCC2	n	n	n	60.2	x	n
C[C@H]1CN([C@@H](C)CO)C(=O)CCCn2cc(nn2)CO[C@H]1CN(C)C(=O)c1ccc2ccn(C)c2c1	x	x	x	x	n	x
COc1ccc(NC(=O)Nc2ccc3c(c2)C(=O)N([C@H](C)CO)C[C@H](C)[C@@H](CN(C)Cc2ccc(Oc4ccccc4)cc2)O3)cc1	x	x	x	x	n	x
COc1ccccc1/C=C/C(=O)/C=C/c1ccccc1O	88	n	x	x	n	n
O=C(CCN1Cc2ccccc2C1)c1ccc2c(c1)OCCO2	n	n	n	n	n	n
Cc1ccc(/C=N/NC(=O)c2cc(C)oc2C)cc1	n	x	n	n	x	n
CCN(CC)CCOC(=O)c1ccc(NC(=O)/C=C/c2cccs2)cc1	64	n	n	n	n	74
CN1/C(=C\C(=O)COc2ccc3c(c2)OCO3)C(C)(C)c2ccccc21	64	n	n	n	x	69
